These results are taken from paper PMC11006913.

Substitutions are numbered along the chain they refer to.

Holding throughout (assay): PBM; 200 nM protein, PBS
Holding throughout (conditions): dsDNA, one strand shown

For test [1], the target named is T1, SIX6 (Homo sapiens, UniProt O95475 114-200, L167M).
T1 sequence: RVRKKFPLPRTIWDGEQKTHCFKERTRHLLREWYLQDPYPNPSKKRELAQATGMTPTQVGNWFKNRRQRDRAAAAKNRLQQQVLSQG

In test [2] the target is T2, PAX4 (Homo sapiens, UniProt O43316 9-242).
T2 sequence: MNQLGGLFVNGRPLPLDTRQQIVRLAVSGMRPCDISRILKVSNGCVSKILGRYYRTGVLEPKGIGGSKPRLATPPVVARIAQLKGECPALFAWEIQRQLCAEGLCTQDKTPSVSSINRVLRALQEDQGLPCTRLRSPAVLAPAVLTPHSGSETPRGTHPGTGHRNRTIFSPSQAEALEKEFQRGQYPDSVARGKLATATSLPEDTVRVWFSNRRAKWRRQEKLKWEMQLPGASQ

Test [3] deals with T3, PAX4 (Homo sapiens, UniProt O43316 9-242, R227W).
T3 sequence: T2 sequence with R219W

In test [4] the target is T4, PAX4 (Homo sapiens, UniProt O43316 9-242, F177V).
T4 sequence: T2 sequence with F169V

Test [5] has as its target T5, PAX4 (Homo sapiens, UniProt O43316 9-242, F177Y).
T5 sequence: T2 sequence with F169Y

Test [6] addresses T6, NKX2-4 (Homo sapiens, UniProt Q9H2Z4 175-261).
T6 sequence: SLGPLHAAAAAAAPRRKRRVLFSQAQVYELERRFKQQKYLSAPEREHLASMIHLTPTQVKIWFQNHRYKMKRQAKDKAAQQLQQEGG

The target in test [7] is T7, NKX2-4 (Homo sapiens, UniProt Q9H2Z4 175-261, R246Q).
T7 sequence: T6 sequence with R72Q

Test [8] concerns the target T8, SIX6 (Homo sapiens, UniProt O95475 114-200, L143M).
T8 sequence: T1 sequence with L30M, M54L

The target of test [9] is T9, SIX6 (Homo sapiens, UniProt O95475 114-200, T139Q).
T9 sequence: T1 sequence with T26Q, M54L

Test [10] deals with T10, SIX6 (Homo sapiens, UniProt O95475 114-200, L143I).
T10 sequence: T1 sequence with L30I, M54L

The target in test [11] is T11, SIX6 (Homo sapiens, UniProt O95475 114-200, L167V).
T11 sequence: T1 sequence with M54V

The target in test [12] is HOXB6 (Homo sapiens, UniProt P17509 132-218, K202E).
Chain of HOXB6 (Homo sapiens, UniProt P17509 132-218, K202E) (P17509 132-218 K202E): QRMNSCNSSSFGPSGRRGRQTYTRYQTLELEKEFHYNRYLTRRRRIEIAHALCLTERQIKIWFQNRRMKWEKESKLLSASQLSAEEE
Test [13] addresses ALX1 (Homo sapiens, UniProt Q15699 118-204, L144V).
In test [14] the target is ALX1 (Homo sapiens, UniProt Q15699 118-204, L144R).
Chain of ALX1 (Homo sapiens, UniProt Q15699 118-204, L144R) (Q15699 118-204 L144R): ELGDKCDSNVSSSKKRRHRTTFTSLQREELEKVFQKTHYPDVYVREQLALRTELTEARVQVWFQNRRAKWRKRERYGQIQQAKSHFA
Test [15] addresses ALX1 (Homo sapiens, UniProt Q15699 118-204).
In test [16] the target is HOXB6 (Homo sapiens, UniProt P17509 132-218).
Chain of HOXB6 (Homo sapiens, UniProt P17509 132-218) (P17509 132-218): as the sequence (P17509 132-218 K202E) above, with E71K counted along it
Test [17] addresses T12, NKX2-6 (Homo sapiens, UniProt A6NCS4 118-204, R150C).
T12 sequence: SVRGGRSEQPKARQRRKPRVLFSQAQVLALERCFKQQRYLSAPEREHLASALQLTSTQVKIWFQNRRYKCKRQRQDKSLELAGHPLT

Test [18] addresses HOXA2 (Homo sapiens, UniProt O43364 129-215, R185T).
The target in test [19] is HOXA2 (Homo sapiens, UniProt O43364 129-215, R185K).
Chain of HOXA2 (Homo sapiens, UniProt O43364 129-215, R185K) (O43364 129-215 R185K): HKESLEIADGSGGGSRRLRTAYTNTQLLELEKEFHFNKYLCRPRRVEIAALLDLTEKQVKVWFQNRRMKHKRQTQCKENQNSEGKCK
Test [20] has as its target HOXA2 (Homo sapiens, UniProt O43364 129-215, Y150S).
Test [21] has as its target HOXA2 (Homo sapiens, UniProt O43364 129-215).
The target of test [22] is NKX3-2 (Homo sapiens, UniProt P78367 192-278, P234S).
Chain of NKX3-2 (Homo sapiens, UniProt P78367 192-278, P234S) (P78367 192-278 P234S): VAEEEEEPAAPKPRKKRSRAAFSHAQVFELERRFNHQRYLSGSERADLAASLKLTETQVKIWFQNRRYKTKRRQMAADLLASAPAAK
In test [23] the target is NKX3-2 (Homo sapiens, UniProt P78367 192-278).
Chain of NKX3-2 (Homo sapiens, UniProt P78367 192-278) (P78367 192-278): as the sequence (P78367 192-278 P234S) above, with S43P counted along it
Test [24] concerns the target ALX3 (Homo sapiens, UniProt O95076 139-225, N203Q).
Test [25] addresses ALX3 (Homo sapiens, UniProt O95076 139-225).
In test [26] the target is ALX3 (Homo sapiens, UniProt O95076 139-225, N203S).
Chain of ALX3 (Homo sapiens, UniProt O95076 139-225, N203S) (O95076 139-225 N203S): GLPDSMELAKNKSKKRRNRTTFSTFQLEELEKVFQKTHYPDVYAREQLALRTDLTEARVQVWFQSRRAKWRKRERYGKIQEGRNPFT
The target of test [27] is T13, NKX2-6 (Homo sapiens, UniProt A6NCS4 118-204).
T13 sequence: T12 sequence with C33R

Test [28] has as its target T14, NKX2-6 (Homo sapiens, UniProt A6NCS4 118-204, F151L).
T14 sequence: T12 sequence with C33R, F34L

Test [29] concerns the target HOXD13 (Homo sapiens, UniProt P35453 263-343, T313R).
In test [30] the target is HOXD13 (Homo sapiens, UniProt P35453 263-343).
Chain of HOXD13 (Homo sapiens, UniProt P35453 263-343) (P35453 263-343): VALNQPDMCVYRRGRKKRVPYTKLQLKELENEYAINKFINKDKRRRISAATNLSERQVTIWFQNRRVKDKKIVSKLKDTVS
Test [31] addresses HOXD13 (Homo sapiens, UniProt P35453 263-343, T313A).

Chain of ALX1 (Homo sapiens, UniProt Q15699 118-204) (Q15699 118-204): as the sequence (Q15699 118-204 L144R) above, with R27L counted along it
Chain of ALX1 (Homo sapiens, UniProt Q15699 118-204, L144V) (Q15699 118-204 L144V): as the sequence (Q15699 118-204 L144R) above, with R27V counted along it
Chain of ALX3 (Homo sapiens, UniProt O95076 139-225, N203Q) (O95076 139-225 N203Q): as the sequence (O95076 139-225 N203S) above, with S65Q counted along it
Chain of HOXD13 (Homo sapiens, UniProt P35453 263-343, T313A) (P35453 263-343 T313A): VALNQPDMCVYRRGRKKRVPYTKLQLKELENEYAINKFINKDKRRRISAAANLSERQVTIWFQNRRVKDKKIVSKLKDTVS
Chain of HOXA2 (Homo sapiens, UniProt O43364 129-215, R185T) (O43364 129-215 R185T): as the sequence (O43364 129-215 R185K) above, with K57T counted along it
Chain of HOXD13 (Homo sapiens, UniProt P35453 263-343, T313R) (P35453 263-343 T313R): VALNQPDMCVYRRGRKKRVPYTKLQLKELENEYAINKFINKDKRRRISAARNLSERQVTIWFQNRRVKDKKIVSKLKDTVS
Chain of HOXA2 (Homo sapiens, UniProt O43364 129-215, Y150S) (O43364 129-215 Y150S): as the sequence (O43364 129-215 R185K) above, with Y22S, K57R counted along it
Chain of HOXA2 (Homo sapiens, UniProt O43364 129-215) (O43364 129-215): as the sequence (O43364 129-215 R185K) above, with K57R counted along it
Chain of ALX3 (Homo sapiens, UniProt O95076 139-225) (O95076 139-225): as the sequence (O95076 139-225 N203S) above, with S65N counted along it

With GTATCGAA, the binding signal in [1] was 10.2 upbm affinity estimate (log intensity, higher = more binding, comparable within an allelic series).
Turning to ACCGATAC, the binding signal in [1] was 10.2 upbm affinity estimate (log intensity, higher = more binding, comparable within an allelic series).
On to CGTTATGC, for which the binding signal was 10.3 upbm affinity estimate (log intensity, higher = more binding, comparable within an allelic series) in [2] and 9.97 upbm affinity estimate (log intensity, higher = more binding, comparable within an allelic series) in [3].
With GGGATATA, the binding signal in test [1] is 10.8 upbm affinity estimate (log intensity, higher = more binding, comparable within an allelic series).
As to GTATCGGA, the binding signal in test [1] was 10.1 upbm affinity estimate (log intensity, higher = more binding, comparable within an allelic series).
Take CCATATCG: the binding signal in [1] was 10.1 upbm affinity estimate (log intensity, higher = more binding, comparable within an allelic series).
Turning to TTAGTCAA, the binding signal in test [2] is 10.9 upbm affinity estimate (log intensity, higher = more binding, comparable within an allelic series); in [4], 10.1 upbm affinity estimate (log intensity, higher = more binding, comparable within an allelic series); in test [5], 10.2 upbm affinity estimate (log intensity, higher = more binding, comparable within an allelic series); in [3], 10.2 upbm affinity estimate (log intensity, higher = more binding, comparable within an allelic series).
Take AGTTCGAG: the binding signal is 11.3 upbm affinity estimate (log intensity, higher = more binding, comparable within an allelic series) in test [6] and 11.6 upbm affinity estimate (log intensity, higher = more binding, comparable within an allelic series) in test [7].
Regarding ATAGATAC, the binding signal was 10.9 upbm affinity estimate (log intensity, higher = more binding, comparable within an allelic series) in test [8] and 11.1 upbm affinity estimate (log intensity, higher = more binding, comparable within an allelic series) in [9].
Consider AGTGCAGA, for which the binding signal was 11.4 upbm affinity estimate (log intensity, higher = more binding, comparable within an allelic series) in test [6] and 11.7 upbm affinity estimate (log intensity, higher = more binding, comparable within an allelic series) in test [7].
Turning to GATACATC, the binding signal in test [10] is 10.4 upbm affinity estimate (log intensity, higher = more binding, comparable within an allelic series).
Consider CGGATATC, for which the binding signal is 10.9 upbm affinity estimate (log intensity, higher = more binding, comparable within an allelic series) in test [8] and 10.8 upbm affinity estimate (log intensity, higher = more binding, comparable within an allelic series) in [11].
In the case of ATACATAC, the binding signal in [10] was 10.4 upbm affinity estimate (log intensity, higher = more binding, comparable within an allelic series).
For the sequence AGTCCCCC, the binding signal in test [12] is 8.9 upbm affinity estimate (log intensity, higher = more binding, comparable within an allelic series); in test [13], 6.53 upbm affinity estimate (log intensity, higher = more binding, comparable within an allelic series); in test [14] it was 6.37 upbm affinity estimate (log intensity, higher = more binding, comparable within an allelic series); in [15], 6.41 upbm affinity estimate (log intensity, higher = more binding, comparable within an allelic series); in test [16], 8.97 upbm affinity estimate (log intensity, higher = more binding, comparable within an allelic series).
In the case of CGAGGCTC, the binding signal in test [12] was 9.01 upbm affinity estimate (log intensity, higher = more binding, comparable within an allelic series); in test [17], 9.43 upbm affinity estimate (log intensity, higher = more binding, comparable within an allelic series); in [16] it was 9.11 upbm affinity estimate (log intensity, higher = more binding, comparable within an allelic series).
As to CACCCGGG, the binding signal in test [12] was 9.01 upbm affinity estimate (log intensity, higher = more binding, comparable within an allelic series); in [18], 7.01 upbm affinity estimate (log intensity, higher = more binding, comparable within an allelic series); in [19], 10.3 upbm affinity estimate (log intensity, higher = more binding, comparable within an allelic series); in [20], 10.5 upbm affinity estimate (log intensity, higher = more binding, comparable within an allelic series); in test [21] it was 7.11 upbm affinity estimate (log intensity, higher = more binding, comparable within an allelic series); in test [16], 8.87 upbm affinity estimate (log intensity, higher = more binding, comparable within an allelic series).
Consider ATCATGAT, for which the binding signal in test [10] was 10.4 upbm affinity estimate (log intensity, higher = more binding, comparable within an allelic series).
On to CTCGTGCC, for which the binding signal in test [12] was 9.04 upbm affinity estimate (log intensity, higher = more binding, comparable within an allelic series); in [13] it was 6.52 upbm affinity estimate (log intensity, higher = more binding, comparable within an allelic series); in test [14], 6.32 upbm affinity estimate (log intensity, higher = more binding, comparable within an allelic series); in test [15] it was 6.36 upbm affinity estimate (log intensity, higher = more binding, comparable within an allelic series); in [16] it was 8.84 upbm affinity estimate (log intensity, higher = more binding, comparable within an allelic series).
With AGTGCGTG, the binding signal in test [6] was 11.3 upbm affinity estimate (log intensity, higher = more binding, comparable within an allelic series).
Consider ATAATACC, for which the binding signal in test [10] was 10.4 upbm affinity estimate (log intensity, higher = more binding, comparable within an allelic series).
For ATATCTAC, the binding signal in test [8] is 11 upbm affinity estimate (log intensity, higher = more binding, comparable within an allelic series).
Take GACCGAGC: the binding signal in [12] is 8.96 upbm affinity estimate (log intensity, higher = more binding, comparable within an allelic series); in [13] it was 6.39 upbm affinity estimate (log intensity, higher = more binding, comparable within an allelic series); in test [14], 6.24 upbm affinity estimate (log intensity, higher = more binding, comparable within an allelic series); in test [15] it was 6.33 upbm affinity estimate (log intensity, higher = more binding, comparable within an allelic series); in [16], 8.92 upbm affinity estimate (log intensity, higher = more binding, comparable within an allelic series).
For AGGCGCTC, the binding signal in test [12] is 9.06 upbm affinity estimate (log intensity, higher = more binding, comparable within an allelic series); in test [13], 6.32 upbm affinity estimate (log intensity, higher = more binding, comparable within an allelic series); in test [14], 6.29 upbm affinity estimate (log intensity, higher = more binding, comparable within an allelic series); in test [22] it was 10.5 upbm affinity estimate (log intensity, higher = more binding, comparable within an allelic series); in [15], 6.17 upbm affinity estimate (log intensity, higher = more binding, comparable within an allelic series); in [16], 8.87 upbm affinity estimate (log intensity, higher = more binding, comparable within an allelic series). Besides, the binding signal in test [23] is 10.6 upbm affinity estimate (log intensity, higher = more binding, comparable within an allelic series).
Consider ACTATTGA, for which the binding signal was 9.51 upbm affinity estimate (log intensity, higher = more binding, comparable within an allelic series) in test [12]; 8.21 upbm affinity estimate (log intensity, higher = more binding, comparable within an allelic series) in test [24]; 9.1 upbm affinity estimate (log intensity, higher = more binding, comparable within an allelic series) in [25]; 8.3 upbm affinity estimate (log intensity, higher = more binding, comparable within an allelic series) in [26]; 10.1 upbm affinity estimate (log intensity, higher = more binding, comparable within an allelic series) in [16].
Take GGACCCCC: the binding signal in test [12] was 8.73 upbm affinity estimate (log intensity, higher = more binding, comparable within an allelic series); in [27], 9.37 upbm affinity estimate (log intensity, higher = more binding, comparable within an allelic series); in test [28], 8.99 upbm affinity estimate (log intensity, higher = more binding, comparable within an allelic series); in test [16] it was 8.68 upbm affinity estimate (log intensity, higher = more binding, comparable within an allelic series).
Consider AACTACTT, for which the binding signal was 9.54 upbm affinity estimate (log intensity, higher = more binding, comparable within an allelic series) in [12]; 11.2 upbm affinity estimate (log intensity, higher = more binding, comparable within an allelic series) in test [17]; 10.1 upbm affinity estimate (log intensity, higher = more binding, comparable within an allelic series) in test [16].
As to ACGGGCCT, the binding signal in [12] was 8.87 upbm affinity estimate (log intensity, higher = more binding, comparable within an allelic series); in [17], 9.14 upbm affinity estimate (log intensity, higher = more binding, comparable within an allelic series); in test [16] it was 8.95 upbm affinity estimate (log intensity, higher = more binding, comparable within an allelic series).
In the case of GGCCTCCC, the binding signal is 8.93 upbm affinity estimate (log intensity, higher = more binding, comparable within an allelic series) in [12]; 9.37 upbm affinity estimate (log intensity, higher = more binding, comparable within an allelic series) in test [29]; 9.63 upbm affinity estimate (log intensity, higher = more binding, comparable within an allelic series) in test [30]; 9.7 upbm affinity estimate (log intensity, higher = more binding, comparable within an allelic series) in test [31]; 9.02 upbm affinity estimate (log intensity, higher = more binding, comparable within an allelic series) in test [16].
